# Among all 66,000 compounds or so, about 960 (1.5%) showed an effect of 50% or more. Shown is part of a subset that was picked to be rich in strong results.
# Test system: Trypanosoma brucei
# Experiment: Trypanosoma brucei 72 hour study
# Type: functional, organism-based
# Design: scale not given: in the data most compounds retested in dose-response had high values
smiles,measurement,setting,value
CNc1ccnc(NCCC(=O)Nc2ccccc2OC)n1,Percent Effect,"30 µM, 30.03 µM",54.56%
Cc1ccccc1CC(=O)NCCNc1nccc(C(F)(F)F)n1,Percent Effect,"30 µM, 30.03 µM",-20.25%
CNc1ccnc(NCCC(=O)Nc2ccccc2C)n1,Percent Effect,"30 µM, 30.03 µM",51.25%
Cc1ccccc1NC(=O)CCNC(=O)c1ccoc1,Percent Effect,"30 µM, 30.03 µM",-20.37%
CNc1ccnc(NCC(=O)Nc2cc(C)ccc2OC)n1,Percent Effect,"30 µM, 30.03 µM",42.18%
COc1ccccc1NC(=O)CCNC(=O)c1ccoc1,Percent Effect,"30 µM, 30.03 µM",-15.64%
CN(C)C(=O)[C@H]1C[C@H]2[C@H](CCN2Cc2ccc3c(c2)OCO3)O1.O=C(O)C(F)(F)F,Percent Effect,"30 µM, 30.03 µM",17.59%
Cl.N#Cc1ccc(CNCC2(c3ccccc3)CCOCC2)cc1,Percent Effect,"30.3 µM, […]",24.88%
Cc1cccc(C(=O)N2CC[C@]3(C[C@H](OCc4ccccn4)CO3)C2)c1.O=C(O)C(F)(F)F,Percent Effect,"30.3 µM, […]",-74.39%
O=C(NCc1ccccn1)[C@]12COC[C@H]1CN(Cc1ccccc1F)C2.O=C(O)C(F)(F)F.O=C(O)C(F)(F)F,Percent Effect,"30.3 µM, […]",-30.47%
Cc1nc(CN2CC3(CCN(c4ncccn4)C3)CC2=O)cs1.O=C(O)C(F)(F)F (centres undefined),Percent Effect,"30 µM, 30.03 µM",-28.21%
COCCNC(=O)CCn1ncc2c(Cl)cccc21,Percent Effect,"30.3 µM, […]",-10.63%
CN1CCN(c2ccccc2NC(=O)NCCc2ccc(O)cc2)CC1,Percent Effect,"30.3 µM, […]",8.397%
CN1CCN(c2ccccc2NC(=O)NCCc2ccccc2)CC1,Percent Effect,"30.3 µM, […]",100.1%
CN1CCN(c2ccccc2NC(=O)NCC[S+](C)[O-])CC1 (centres undefined),Percent Effect,"30.3 µM, […]",11.12%
O=C(O)C(F)(F)F.O=C1[C@@H]2CCN(Cc3ccoc3)C[C@@H]2OCCN1c1ccccc1,Percent Effect,"30 µM, 30.03 µM",19.86%
CC(C)Oc1ccc(CSc2nnc(CN3CCCC3=O)o2)cc1,Percent Effect,"30 µM, 30.03 µM",72.7%
O=C1CCCN1Cc1nnc(SCc2ccc3c(c2)CCC3)o1,Percent Effect,"30 µM, 30.03 µM",47.68%
CC(C)c1cccc(CSc2nnc(CN3CCCC3=O)o2)n1,Percent Effect,"30 µM, 30.03 µM",-4.842%
O=C(Cc1ccccn1)N1CC[C@]2(C[C@@H](Oc3ncccc3F)CO2)C1.O=C(O)C(F)(F)F.O=C(O)C(F)(F)F,Percent Effect,"30 µM, 30.03 µM",-12.46%
CN(CCCn1cnc2c(N)ncnc21)Cc1ccccc1,Percent Effect,"30 µM, 30.03 µM",-6.688%
CNC(=O)c1cc2c(nc1N(C)C)CCN(c1ncc(F)cn1)CC2.O=C(O)C(F)(F)F,Percent Effect,"30.3 µM, […]",-8.544%
OCC1CCCN1c1cc(NCCc2ccsc2)ncn1 (centres undefined),Percent Effect,"30 µM, 30.03 µM",6.798%
Cc1cc(NC(=O)NCCO)nn1-c1ccc(Cl)cc1Cl,Percent Effect,"30 µM, 30.03 µM",-0.9538%
O=C(CN1C(=O)CC2(CCCC2)C1=O)NCCc1nccs1,Percent Effect,"30 µM, 30.03 µM",-3.261%
CN(Cc1cnc(N)nc1)CC1CCCN(CCc2ccc(Cl)cc2)C1 (centres undefined),Percent Effect,"30 µM, 30.03 µM",-6.233%
COc1ccc(CCN2CCCC(CN(C)Cc3[nH]cnc3C)C2)cc1 (centres undefined),Percent Effect,"30 µM, 30.03 µM",11.78%
CN(Cc1ccncc1)CC1CCCN(CCc2ccc(Cl)cc2)C1 (centres undefined),Percent Effect,"30 µM, 30.03 µM",15.49%
Cc1nc[nH]c1CN(C)CC1CCCN(CCc2ccc(Cl)cc2)C1 (centres undefined),Percent Effect,"30 µM, 30.03 µM",61.25%
CN(Cc1cccc(O)c1)CC1CCCN(CCc2ccc(Cl)cc2)C1 (centres undefined),Percent Effect,"30 µM, 30.03 µM",55.85%
CN(Cc1ccccc1O)CC1CCCN(CCc2ccc(Cl)cc2)C1 (centres undefined),Percent Effect,"30 µM, 30.03 µM",6.545%
Cc1ccc(NC(C)(C)c2nnnn2-c2ccc(Cl)cc2)c(C)c1,Percent Effect,"30 µM, 30.03 µM",-23.29%
Cc1nc2cc(C3CCN(Cc4ccccc4F)C3)nn2c(O)c1C (centres undefined),Percent Effect,"30.3 µM, […]",14.24%
Cc1nnc([C@H]2C[C@@H]3CCN(Cc4ccc(C)o4)C[C@H]3O2)[nH]1.O=C(O)C(F)(F)F,Percent Effect,"30 µM, 30.03 µM",-11.08%
COc1cc2c(cc1CN1CCn3c(CO)nnc3C1)CCC2.O=C(O)CC(O)(CC(=O)O)C(=O)O,Percent Effect,"30.3 µM, […]",-66.2%
O=C(COC[C@H]1CC[C@H]2[C@H](CCN2c2ncccn2)O1)N1CCCC1.O=C(O)C(F)(F)F,Percent Effect,"30 µM, 30.03 µM",52.31%
O=C(COCC1CC[C@H]2[C@H](CCN2c2ncccn2)O1)N1CCCC1.O=C(O)C(F)(F)F (some centres undefined),Percent Effect,"30 µM, 30.03 µM",-11.45%
O=C(COC[C@H]1CC[C@H]2[C@H](CCN2c2ccccn2)O1)N1CCCC1.O=C(O)C(F)(F)F,Percent Effect,"30 µM, 30.03 µM",-34.45%
O=C(CC1CC1)N1CCC2(CC1)CN(c1cccnc1)C(=O)CO2.O=C(O)C(F)(F)F,Percent Effect,"30.3 µM, […]",-59.01%
CCOc1ncccc1C(=O)N1CCC(Nc2ccc(C)nn2)CC1,Percent Effect,"30.3 µM, […]",1.842%
same,Percent Effect,"10 mM, 10 mM as filed; unlikely as a test dose",-20.5%
CN(C)S(=O)(=O)N1C[C@H]2C[C@H](C(=O)Nc3cccnc3)[C@@H](C1)O2,Percent Effect,"30.3 µM, […]",-739.2%
N#Cc1c(C2CC2)cc(-c2ccc(F)c(F)c2)nc1N,Percent Effect,"30.3 µM, […]",-90.74%
COc1ccc(-c2cc(C3CC3)c(C#N)c(N)n2)cc1F,Percent Effect,"30.3 µM, […]",93.34%
N#Cc1c(C2CC2)cc(-c2ccc(O)cc2)nc1N,Percent Effect,"30 µM, 30.03 µM",17.72%
CN(C)CCO[C@@H]1CC[C@H]2[C@H]1OCCN2C(=O)c1ccc(F)cc1.O=C(O)C(F)(F)F,Percent Effect,"30.3 µM, […]",-19.82%
CN(C)c1cc(CNC(=O)Nc2ccc(N3CCCC3)nc2)ccn1,Percent Effect,"30.3 µM, […]",18.28%
O=C(CC1CCC2(CC1)CCN(Cc1cccnc1)CC2)N1CC=CC1.O=C(O)C(F)(F)F.O=C(O)C(F)(F)F,Percent Effect,"30.3 µM, […]",-37.26%
O=C(C1CCOCC1)N1CCC2(CCN(Cc3nccs3)CC2)CC1.O=C(O)C(F)(F)F,Percent Effect,"30 µM, 30.03 µM",11.85%
O=C(C1CCOC1)N1CCC2(CCN(Cc3nccs3)C2)CC1 (centres undefined),Percent Effect,"30 µM, 30.03 µM",6.218%
O=C(C1CCOC1)N1CCC2(CCN(Cc3nccs3)CC2)CC1 (centres undefined),Percent Effect,"30 µM, 30.03 µM",55.49%
CCn1cc(C(=O)N2C[C@H]3C[C@H](Oc4ccccc4)C[C@H]3C2)cn1,Percent Effect,"30.3 µM, […]",7.287%
CS(=O)(=O)NCc1nnc2n1CCN(Cc1ccccn1)C2,Percent Effect,"30.3 µM, […]",73.82%
CS(=O)(=O)NCc1nnc2n1CCN(Cc1cccnc1)C2,Percent Effect,"30.3 µM, […]",-308.6%
CS(=O)(=O)NCc1nnc2n1CCN(Cc1ccncc1)C2,Percent Effect,"30.3 µM, […]",-346.7%
CC(C)=CCN1C(=O)[C@H]2CC[C@@H]1CN(c1ncccc1C(N)=O)C2,Percent Effect,"30 µM, 30.03 µM",2.727%
CC1c2ncc(CNC(=O)C3CC3)n2CCN1Cc1nccs1.O=C(O)C(F)(F)F (centres undefined),Percent Effect,"30.3 µM, […]",-11.04%
CC(C)(C)n1ncc2c(=O)[nH]c(NC3CC=CC3)nc21,Percent Effect,"30 µM, 30.03 µM",100.8%
CN1CC(Nc2nc3c(cnn3C(C)(C)C)c(=O)[nH]2)CCC1=O (centres undefined),Percent Effect,"30 µM, 30.03 µM",-21.89%
CC(C)(C)n1ncc2c(=O)[nH]c(N3CC(O)C3)nc21,Percent Effect,"30 µM, 30.03 µM",18.67%
Cc1ncc(CN2CCC(N(C)Cc3noc(C4CC4)n3)C2)s1 (centres undefined),Percent Effect,10 µM,-20.3%
CC(Cn1cccn1)NC(=O)NCc1cccnc1 (centres undefined),Percent Effect,10 µM,-30.88%
O=C(O)C(c1ccc2c(c1)OCCO2)N1CCC(N2CCSCC2)CC1 (centres undefined),Percent Effect,"30 µM, 30.03 µM",-29.57%
Cc1nc(CN(C)CC2CCCN2c2cccnn2)nc2ccccc12 (centres undefined),Percent Effect,"30.3 µM, […]",101.1%
CN(Cc1nc(N)c2ccccc2n1)CC1CCCN1c1cccnn1 (centres undefined),Percent Effect,"30 µM, 30.03 µM",4.932%
Cc1nc2ccccc2nc1CN(C)CC1CCCN1c1cccnn1 (centres undefined),Percent Effect,"30 µM, 30.03 µM",-12.68%
Cc1nn(C)c(N(C)C)c1CNCCOc1ccc2c(c1)OCO2.Cl,Percent Effect,10 µM,-62.44%
Cn1nc(CN2CCC(c3ccncc3)CC2)c2c(Cl)cccc21,Percent Effect,"30.3 µM, […]",31.87%
CCOc1cc(CNC(=O)c2cnn(CC)c2C(F)(F)F)ccn1,Percent Effect,"30 µM, 30.03 µM",1.219%
Cl.Cl.O=C([C@@H]1CSCN1)N1CC2(CCNCC2)c2cc(Cl)ccc21,Percent Effect,"30.3 µM, […]",-15.46%
CN1CCO[C@@H]2CN(C(=O)NCc3ccccc3)CC[C@@H]2C1.O=C(O)C(F)(F)F,Percent Effect,"30.3 µM, […]",-54.53%
Cc1cc(O)ccc1-c1cc(-c2cnn(C)c2C2CC2)c(C#N)c(N)n1,Percent Effect,"30.3 µM, […]",53.81%
Cc1ccc(-n2cc(CN3CCOCC(CN(C)C)C3)cn2)cc1C (centres undefined),Percent Effect,"30.3 µM, […]",98.04%
COc1ccc(F)c(-c2ncccc2C(=O)N2C[C@H]3CC[C@@H]2C3)c1,Percent Effect,"30 µM, 30.03 µM",-6.323%
COCCNC(=O)[C@H]1CN(Cc2csc(C)n2)C[C@H]2OCC[C@@H]12.O=C(O)C(F)(F)F.O=C(O)C(F)(F)F,Percent Effect,"30 µM, 30.03 µM",-11.19%
COCCN1CCC(CNC(=O)Nc2ccc(F)c(Cl)c2)C1 (centres undefined),Percent Effect,"30.3 µM, […]",73.54%
Cc1nc(CNC(=O)Nc2ccc3c(ccn3CCN(C)C)c2)no1,Percent Effect,"30.3 µM, […]",-6.711%
O=C(NCCc1ccn(-c2ccc(F)cc2)n1)C1CCCOC1 (centres undefined),Percent Effect,"30.3 µM, […]",101.3%
Cc1ccccc1C(=O)N1CCOCC1CN(C)C.O=CO (centres undefined),Percent Effect,"30.3 µM, […]",13.8%
O=C(O)C(F)(F)F.O=C(c1ccnnc1)N1C[C@H](Oc2ccccn2)[C@H]2OCCC[C@H]21,Percent Effect,"30.3 µM, […]",-55.97%
CCN1CC[C@@]2(C(=O)Nc3ccccc3)CCN(S(C)(=O)=O)CC[C@@H]12.O=C(O)C(F)(F)F,Percent Effect,"30 µM, 30.03 µM",-16.54%
Cc1nc(-c2ncc(C(=O)NCCNc3ncccc3C)c(O)n2)cs1,Percent Effect,"30 µM, 30.03 µM",-1.041%
COc1ccc(C(=O)C2CCCN(c3cc(N)ncn3)C2)c(C)c1 (centres undefined),Percent Effect,"30.3 µM, […]",35.59%
Cc1c(Cl)cccc1S(=O)(=O)NCC(O)c1cccn1C (centres undefined),Percent Effect,"30.3 µM, […]",15.12%
O=C(N1CCOCC1CO)C1(c2cccs2)CCCC1 (centres undefined),Percent Effect,"30.3 µM, […]",-27.69%
O=C(O)C(F)(F)F.O=C(c1ccc[nH]1)N1CCn2cc(CN3CCCC3)nc2C1,Percent Effect,"30 µM, 30.03 µM",-5.056%
Cc1cnn(CCNCc2nc(CNC(=O)c3ccccc3)no2)c1,Percent Effect,"30.3 µM, […]",55.13%
CC(c1cn2ncsc2n1)N1Cc2ncccc2C1=O (centres undefined),Percent Effect,"30.3 µM, […]",6.941%
CN(c1ccncn1)C1CC2(CCN(C(=O)Cc3cccs3)C2)C1 (centres undefined),Percent Effect,"30.3 µM, […]",-10.04%
O=C(c1cc2ccccc2[nH]1)N1CCC(Nc2cccnn2)CC1,Percent Effect,"30.3 µM, […]",-25.8%
CC1(C)CC(N(Cc2cccnc2)Cc2cccc(F)c2)CC(C)(C)N1.O=C(O)CC(O)(CC(=O)O)C(=O)O,Percent Effect,"30.3 µM, […]",92.81%
Cc1ccc(N2Cc3nc(=O)n(C(C)C)n3C2=O)cc1,Percent Effect,"30 µM, 30.03 µM",-28.54%
Cc1cc(N(C)C)cc(C2CCN(S(=O)(=O)c3cccnc3)C2)n1 (centres undefined),Percent Effect,"30.3 µM, […]",-0.05808%
Cn1ccnc1-c1ccc(NCCC2COc3ccccc3O2)nn1 (centres undefined),Percent Effect,"30 µM, 30.03 µM",-17.77%
